# Hits are enriched below; roughly 2.4% of the tested compounds scored in any of these assays.
# D2 PAM-1: D2 dopamine receptor (human) potentiation; P14416; HEK293 T-REx D2, calcium flux, EC20 dopamine potentiation; potentiation, % at 10 µM; 340,000 compounds, 0.34% hits;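 active = potentiation over 3 SD above the plate norm, cut at about 30% in these data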; also: 0% is about no effect
# Target sequence (P14416 whole entry, looked up): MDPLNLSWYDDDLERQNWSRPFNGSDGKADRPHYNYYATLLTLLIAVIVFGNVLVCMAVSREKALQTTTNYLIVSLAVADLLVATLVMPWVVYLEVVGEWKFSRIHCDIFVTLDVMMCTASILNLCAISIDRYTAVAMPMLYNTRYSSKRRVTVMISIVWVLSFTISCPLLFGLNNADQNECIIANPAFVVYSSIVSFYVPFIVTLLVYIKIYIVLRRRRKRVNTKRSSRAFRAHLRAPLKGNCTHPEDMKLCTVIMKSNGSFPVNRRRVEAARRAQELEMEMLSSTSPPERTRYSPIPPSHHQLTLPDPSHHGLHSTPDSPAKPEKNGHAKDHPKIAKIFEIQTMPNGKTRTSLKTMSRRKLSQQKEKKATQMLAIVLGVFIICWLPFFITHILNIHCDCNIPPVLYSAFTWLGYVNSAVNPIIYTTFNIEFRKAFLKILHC
#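 Calcium flux readout, no-wash dye, 1 read/s. Inducible HEK293 Trex D2 line, overnight 30 C. Compound alone 180 s (agonist flags), then EC20 dopamine, another 180 s to score potentiation.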
# D2 ag-1: agonists of human D2 dopamine receptor; P14416; HEK293 T-REx D2 cells, calcium flux agonist mode; activation, % at 2 µM; 340,000 compounds, 0.53% hits; AID 485358;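 active = activation over 3 SD above normal in the single-dose calcium agonist read, cut at about 30% in these data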; also: 0% is about no effect
#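 Agonism is scored from calcium flux in a force-coupled, inducible HEK293 cell line expressing D2, read kinetically for 180 s after compound addition against dopamine controls.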
# D2 PAM-2: human D2 receptor positive allosteric modulation. P14416. DiscoveRx D2 beta-arrestin cells, luminescence, 90 min; 100% = 57 uM dopamine signal. potentiation, % (concentration not given with the values). 360,000 compounds, 0.23% hits. AID 624464; in the data active = potentiation above about 50%
#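 PathHunter D2 cells, attached overnight at 37 deg C, received compound in DMSO plus dopamine at EC20 (50 nM final) for 90 min at 37 deg C. Beta-arrestin recruitment was read as luminescence after 1 h with detection reagent at ambient temperature.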
# D2 ag-2: activates the human D2 dopamine receptor | activation, % (concentration not given with the values) | DiscoveRx PathHunter D2 beta-arrestin, luminescence, 90 min; 100% = 57 uM dopamine signal | 360,000 compounds, 0.084% hits | AID 624465; in the data active = activation above about 40%
#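 DiscoveRx PathHunter D2 beta-arrestin cells (2,100/well) attached overnight, then compound-stimulated 90 min at 37 C in HBSS/10 mM HEPES/0.1% Tween-20 buffer; beta-galactosidase complementation read by luminescence after 1 h at ambient temperature. Dopamine 57 uM final (EC100) as control.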
# D2 antagonist: D2 dopamine receptor (human) antagonism; HEK293 TREx D2 cells, calcium flux, dopamine EC80; inhibition, % at 10 µM; 340,000 compounds, 2% hits; AID 485344; in the data active = inhibition above about 30%; inactive = below that, where a call was filed; also: 0% is about no effect
#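 Antagonism is scored as inhibition of an EC80 dopamine-evoked calcium signal in a force-coupled, tetracycline-inducible HEK293 T-REx D2 line, with compound present 180 s before agonist.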
# Numbers without * were called inactive; nt = no result given.
SMILES,D2 PAM-1,D2 ag-1,D2 PAM-2,D2 ag-2,D2 antagonist
O=S(=O)(c1ccccc1)c1nc(-c2ccco2)oc1SCc1ccc(F)cc1,-24,2,nt,nt,nt
CC(=O)Nc1nonc1-c1nc2ccccc2n1C,8,-1,-8,-1,-3
CCOC(=O)C1(CCOc2ccccc2)CCN(S(=O)(=O)N(C)C)CC1,5,1,9,8,43*
CC(Cc1ccc(Cl)cc1)N1CCC(n2nccc2NC(=O)C2CCCC2)CC1 (stereo not given),-14,1,-7,-1,31*
Cc1ccc(-c2onc3ccc(C4(C)OCCO4)cc23)cc1,nt,nt,69*,13,nt
Cc1cc(C)c(/C=C/c2onc(C)c2S(=O)(=O)N2CCC(C(=O)NCc3ccco3)CC2)c(C)c1,0,1,nt,nt,nt
Cc1oc(-c2cccs2)nc1CN1CCC(C(=O)N2CCCC2)CC1,-10,-2,-11,-4,23
COc1cccc(-c2c(C(=O)N/N=C(\C)c3ccco3)nnn2-c2nonc2N)c1,9,9,-10,-2,9
CC1CCN(CCCNC(=O)CCc2nnc3n(CCc4ccccc4)c(=O)c4ccccc4n23)CC1,3,0,-19,-2,61*
CC1CC(C)CN(c2ccc(-n3cnnn3)cc2[N+](=O)[O-])C1 (stereo not given),1,0,2,-7,-4
CN(C(=O)N1CCN(c2ccccn2)CC1)c1ccccc1,-12,0,8,1,39*
CCn1nnnc1-c1ccc(OC)c(S(=O)(=O)Nc2ccc(OC)cc2)c1,-4,0,7,1,36*
CSCCC(NC(=O)c1ccc(Cl)cc1)C(=O)OCC(C)=O (stereo not given),-4,1,-6,-6,32*
O=C(CSc1nc2ccc(Cl)cc2[nH]1)NCCc1ccc(Cl)cc1,8,0,-3,0,2
Cc1ccccc1Cn1cnc2nc3c(cc2c1=O)CC(C)CC3 (stereo not given),4,0,nt,nt,nt
COc1ccccc1CN1CC(C(=O)NCCN(C)CCc2ccccc2)CCC1=O (stereo not given),-16,46*,-24,0,24
CCOC(=O)C1(CCOc2ccccc2)CCN(Cc2ccc(O)c(OCC)c2)CC1,-14,0,-26,8,39*
CC(NC(=O)c1ccco1)C(=O)NC(C)c1cc(F)c(Cl)cc1Cl (stereo not given),30*,1,-19,-5,-3
Cc1ccc(NC(=O)N2CCC(C(=O)NCc3ccccc3)CC2)cc1,-7,0,-12,-2,39*
CN1CCCN(C(=O)CNC(=O)Cc2ccccc2)CC1,9,1,-11,-1,2
CCc1ccc(-n2c(SCc3ccccc3Cl)nc3[nH]ncc3c2=O)cc1,-3,1,nt,nt,nt
COC(=O)CN1C(=O)N/C(=C/c2cc3c(cc2OC)OCO3)C1=O,35*,0,15,-5,29
CN1CCCN(Cc2nc(-c3ccc(Cl)cc3)no2)CC1,8,1,-14,-1,11
CCOc1cccc2sc(Nc3nc4ccc(NC(C)=O)cc4s3)nc12,-14,1,4,4,31*
COc1cccc(COC(=O)C2CC(=O)N(Cc3ccccc3)C2)c1OC (stereo not given),nt,nt,-4,1,nt
SMILES,D2 PAM-1,D2 ag-1,D2 PAM-2,D2 ag-2,D2 antagonist
COc1cc(NC(=O)CCC(=O)Nc2ccc3nc(N4CCOCC4)cc(C)c3c2)cc(OC)c1OC,-20,-1,-10,-4,31*
CCOC(=O)C(=CNc1cc(C)nn1-c1ccc(C)cc1)C(=O)OCC,8,-1,65*,-1,14
Cn1nc(-c2ccccc2)c(-c2ccccc2)c(C(=O)Nc2ccccc2C(N)=O)c1=O,3,-1,nt,nt,nt
CCCCNCCOCCOc1ccc(Cl)cc1Br,-28,0,-26,-8,72*
CCCNC(=O)CS(=O)(=O)Cc1nc(-c2ccccc2C)oc1C,6,0,-3,-3,40*
COC(=O)c1ccc(/C=C(\C#N)C(=O)NC(C)c2ccccc2)cc1 (stereo not given),10,-1,-9,-7,8
NC(=O)c1cc[n+](Cc2ccc([N+](=O)[O-])cc2)cc1,11,2,0,1,39*
CCCCCOc1ccccc1Cn1c(=O)oc2ccc(C)cc21,-8,2,nt,nt,nt
CN1CCN(C(=O)c2ccc3c(c2)N(Cc2ccc(C(F)(F)F)cc2)C(=O)c2ccccc2S3)CC1,-26,4,nt,nt,nt
CCCN(CC(=O)Nc1ccccc1C)C(=O)c1ccc(S(=O)(=O)N2CCCCC2)cc1,-8,-1,-30,-2,5
CSc1cccc(CN2CCN(CCC(C)C)C(CCO)C2)c1 (stereo not given),-16,1,-23,0,59*
COc1cccc2cc(C(C)N(CCCN3CCOCC3)C(=S)Nc3cccc(C)c3)oc12 (stereo not given),-13,-1,-16,-6,14
O=C(Nc1ccnn1C1CCN(CCCc2ccccc2)CC1)c1cccc(F)c1,-2,34*,-19,0,28
COc1cccc(-c2nnc(SCC(=O)NC3CCS(=O)(=O)C3)n2C)c1 (stereo not given),-4,1,-14,2,39*
CC(C)N(CCCNC(=O)Cn1ncc2c([nH]c3ccccc32)c1=O)Cc1ccccc1,29,1,-20,6,-19
CCOc1ccc(OCC(O)CN2CCc3ccccc3C2)cc1 (stereo not given),-22,3,-9,-1,50*
CC(NCC(=O)Nc1cc(S(=O)(=O)N2CCOCC2)ccc1N1CCOCC1)c1ccco1 (stereo not given),8,1,-2,5,64*
COC(=O)/C(=C/c1ccccc1)NC(=O)c1ccco1,2,0,-2,-1,39*
CN(Cc1ccccc1)C(=O)CCC1CCN(S(C)(=O)=O)CC1,-3,1,-2,5,-8
Cc1ccc(-n2nc(CO)c(C(=O)NCc3ccccn3)n2)cc1C,1,-1,nt,nt,nt
COc1ccc(C(=O)N/C(=C\c2cn(C)c3ccccc23)C(=O)N2CCOCC2)cc1,-4,-1,-11,-8,21
COc1ccc(NC(=O)CCC(=O)Nc2ccc3nc(N4CCOCC4)cc(C)c3c2)c(OC)c1,-7,0,-1,4,16
CC1=C(c2ccc(C)c(C)c2)S(=O)(=O)N(Cc2ccc(C(=O)NCc3ccccc3F)cc2)C1=O,-6,1,nt,nt,nt
COc1ccccc1CN1C[C@@H]2C[C@@H](C3=Cc4cc(Cl)ccc4OC3)N3CCC[C@@]23C1=O,6,1,-2,-1,31*
C=C1C(=O)C=C2CN(C(=O)c3ccccc3)[C@@](Cc3ccc(F)cc3)(C(=O)OC)[C@@H]12,9,24,-24,-9,44*
COc1ccccc1C(=O)Nc1ccnn1C1CCN(Cc2cc(C)c(C)cc2C)CC1,-23,0,-36,-6,53*
COc1ccccc1/C=C/CN1CCC(Oc2ccc(C(=O)N3CCCCC3)cc2)CC1,-35,0,-34,1,69*
